PABP FP inh = PABP-poly(A) binding inhibition; 1% of 290,000 active; calls only at 35 µM; PABP-poly(A) RNA binding, fluorescence polarization; AID 2014;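 note: calls also rest on retests at 20 µM and on dose response follow-up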
PABP1 MLLE inh = blocks PAM2 peptide binding to the PABP1 MLLE domain | P11940 | GST-MLLE / FITC-PAM2 fluorescence polarization | inhibition, % at 20 µM | 0.36% of 360,000 active | AID 588489; in the data active = inhibition above about 35%, passing the limit was not always enough;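 note: plate controls were DMSO wells with GST-MLLE for no effect and wells lacking GST-MLLE protein for full effect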
eIF4H FP inh = inhibitors of RNA binding by human eIF4H | Q15056 | eIF4H fluorescence polarization binding assay | inhibition, % at 35 µM | 0.94% of 290,000 active;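 note: calls also rest on retests at 20 µM and on dose response follow-up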
MEX-5 binding = C. elegans MEX-5 TCR-2 RNA binding activity; Q9XUB2; MEX-5/FITC-TCR2 RNA binding, fluorescence polarization; stronger effect = lower value; activity score (negative = inhibition of binding), % at 10 µM; 0.38% of 300,000 active;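 active = inhibition past about -25% in most replicates, and total fluorescence under double the plate's negative control median, limit read from the data; inconclusive = replicates evenly split on the limit, or fluorescence at least double controls; inactive = too little inhibition in most replicates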;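 note: 0% = DMSO and -100% = 5 µM competing unlabeled TCR2 RNA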
EBV gp42 inh = EBV gp42 inhibition; 0.42% of 220,000 active; inhibition, % (tested at 21.74 µM); Q1HVG2; Fluorescence polarization binding assay, mP read-out; AID 1085; in the data active = inhibition above about 50%
* marks the source's active call; other numbers are inactive results; i = inactive; ? = inconclusive; . = not tested or not shown; + = active, no number. An excerpt weighted towards active compounds, which were near 1.8% of everything screened. Unless noted, the rule behind the calls is not given here.

SMILES | PABP FP inh | PABP1 MLLE inh | eIF4H FP inh | MEX-5 binding | EBV gp42 inh
CCC1c2ccc(C)n2CCN1C(=O)Nc1ccc(F)cc1 (stereo not drawn) | + | 0 | 113* | -1 | -1
CCCCOC(=O)C1=C(C)N(C)C(=O)NC1c1cc2c(cc1Br)OCO2 (stereo not drawn) | . | -5 | . | . | .
Cc1ccc2nc(-c3ccc(N4C(=NC(=O)CCC(=O)O)SC5CS(=O)(=O)CC54)cc3)sc2c1 (stereo not drawn) | + | -10 | 70* | -2 | 8
Nc1ccccc1C(=O)NC12CC3CC(CC(C3)C1)C2 | i | -2 | -2 | -2 | .
CCOCCCn1c(=NC(C)=O)c(C#N)cc2c(=O)n3ccccc3nc21 | ? | 19 | ? | ? | -9
Cc1sc2ncnc(Nc3ccc(N4CCOCC4)cc3)c2c1-c1ccccc1 | + | -22 | ? | 0 | -5
Fc1cccc(C[n+]2csc3ccccc32)c1 | i | 26 | 4 | 0 | -12
NC(=O)c1sc2nnc(-c3ccccc3)c(-c3ccccc3)c2c1N | i | -72 | 0 | -53* | -6
C=CCSc1nc(N2CCOCC2)c2c(c1C#N)CC(C)(C)N(C)C2 | + | -4 | 50* | -4 | -5
COc1ccc(NC(=O)C[C@H]2C(=O)N(CCc3ccccc3)C[C@@H]2Cc2ccccc2)cc1 | . | -10 | . | . | .
S=c1[nH]nc(-c2ccccc2Cl)n1/N=C/C=C/c1ccco1 | + | -12 | 92* | 0 | 0
O=C(CSc1nc2ccccc2n1CCc1ccccc1)c1ccc(O)c(O)c1 | + | -99 | 90* | . | 72*
NC(=S)N/N=C/c1c(O)ccc2ccccc12 | i | 47* | 4 | -2 | -21
CCN1CC=C2C(C1)C(c1ccc(Cl)s1)C(C#N)=C(N)C2(C#N)C#N (stereo not drawn) | ? | 91 | ? | ? | 88*
N#C/C(=C\c1ccc(O)c(O)c1)C(=O)Nc1cccc2ncccc12 | + | -57 | 90* | 6 | .
Cc1ccc(S(=O)(=O)NC(=O)C2(C)CCN2C(=O)c2ccccc2CCc2ccccc2)nc1 (stereo not drawn) | . | 0 | . | . | .
CCCc1ccc(C(O)c2ncc(-c3ccccc3F)[nH]2)cc1 (stereo not drawn) | . | 11 | . | . | .
CCN(CC(=O)NCc1ccc(Cl)cc1)C(=O)/C=C/c1ccccc1 | i | -5 | 3 | 0 | .
c1cnc2ccc(-c3ccc4ncccc4c3)cc2c1 | i | 11 | 4 | -2 | .
COC(=O)c1ccc(NC(C)=O)cc1O | i | . | 4 | . | -9
Cc1ccc(NC(=S)Nc2ccc(Cl)c(Cl)c2)c(OC(F)F)c1 | i | 14 | -5 | 0 | 11
O=C1C(NS(=O)(=O)c2ccccc2)=C(N2CCN(c3ccc(F)cc3)CC2)C(=O)c2ccccc21 | i | 16 | 14 | -1 | 15
ClC1=CN(C2=NCCC2)CC1 | . | -10 | . | . | .
O=C1C(O)=CC(=C(c2ccccc2)c2ccccc2)c2ccccc21 | . | 6 | . | . | .
Cc1ncc(C[n+]2csc(CCOC(=O)CC3C4CC5CC(C4)CC3C5)c2C)c(N)n1 (stereo not drawn) | + | 15 | 28 | 1 | -11
SMILES | PABP FP inh | PABP1 MLLE inh | eIF4H FP inh | MEX-5 binding | EBV gp42 inh
CCCCCCN1C[C@H](O)[C@@H](n2cc(C3CC3)nn2)C[C@@H]1c1ccccc1 | . | 10 | . | . | .
CC(C)c1nc(SCC(=O)c2ccc(F)cc2)c2ccccc2n1 | i | 37* | -4 | -1 | 2
CCC(CC)c1nnc(NC(=O)COc2ccc3c(C)cc(=O)oc3c2)s1 | i | -7 | -2 | . | -16
Cc1ccc(Cl)cc1-c1cc(C(=O)NCc2cc(C(F)(F)F)cc(C(F)(F)F)c2)[nH]n1 | . | -2 | . | . | .
CC[n+]1c(/C=C(/C)SC)sc2ccccc21 | i | 46* | 4 | -4 | -10
CN(C)CCN(Cc1ccc(Cl)cc1)c1ccccn1 | i | 2 | 2 | 0 | -3
C=CCn1c(CSc2ccccc2[N+](=O)[O-])n[nH]c1=S | + | -6 | 84* | -2 | .
CCc1nc2c(OCc3ccc(C(F)(F)F)cc3)cccn2c1N(C)C(=O)c1ccncc1 | . | 14 | . | . | .
CCOc1ccc2nc3cc(N=Nc4ccc(N)nc4N)ccc3c(N)c2c1 | . | 82* | . | . | .
COc1cccc(C(=O)Nc2ccc(C)cc2)c1 | i | -2 | 5 | -2 | 10
Cc1ccc(N2C(=O)C3C(C(=O)c4ccccc4)=NN(c4ccccc4)C3C2=O)cc1 (stereo not drawn) | i | -14 | -5 | ? | 53*
Cc1cc2c(c(=O)o1)C(Cc1ccccc1)C(C#N)=C(N)O2 (stereo not drawn) | + | -15 | 70* | 5 | -8
COC(=O)c1ccccc1NC(=O)c1noc2c1CCC2 | + | 22 | 83* | -5 | 32
COc1ccc2nc(-c3ccco3)c(-c3ccco3)nc2c1 | + | 40* | 98* | -10 | 37

Source: PubChem (several laboratories)
